Measurements as given in PubChem BioAssay AID623870 (Broad Institute, 2012).
In all, about 390,000 compounds went through this assay and about 2,600 (0.67%) were called active.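 How the source made its calls: active means mean inhibition of replicates at least 50% and at least half of replicates each reaching 50%; inconclusive means half or more replicates reach 50% but mean below 50%; inactive means the rest.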 Shown is part of a subset that was picked to be rich in actives.

biological target: Transforming acidic coiled-coil-containing protein 3 (Homo sapiens) (UniProt Q9Y6A5); experiment: disruptors of ARNT/TACC3 protein interaction, primary screen, biochemical, AlphaScreen, single concentration (AID 623870); conditions: AlphaScreen His-ARNT PAS-B/GST-TACC3 binding, luminescence; at 9.99 µM; active compounds read high; TACC3 fragment carries E629A point mutation;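 further: 0% = complete ARNT plus TACC3 wells and 100% = ARNT alone without TACC3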

inhibition, active:
Cc1cc(C(=O)N/N=C/c2cc([N+](=O)[O-])cc(C)c2O)n[nH]1 64.3%
Oc1cccc(/C=N/Nc2ccc(Cl)nn2)c1O 53.7%
Oc1c(CN2CCN(c3ccc(F)cc3)CC2)cc(Cl)c2cccnc12 73.2%
Cn1c(=NC(=O)c2cnccn2)sc2ccccc21 50.2%
COC(=O)C1=C(C)NC2=C(C(=O)c3ccccc32)C1c1ccc(-c2ccc(C(=O)O)cc2)o1 (stereo unspecified) 65.4%
C/C(=N\NC(=O)Cc1ccc(Cl)cc1)c1ccccn1 28.6%
COc1ccc(Cc2nnc(N/N=C/c3ccccc3O)[nH]c2=O)cc1OC 58.3%
CC(=O)/C(=N\Nc1ccc(Cl)cc1Cl)Sc1cccc2cccnc12 61.1%
CCOc1cc(N2CCOCC2)c(OCC)cc1NC(=O)COc1cccc2cccnc12 59.4%
COc1c(O)cc2oc(-c3ccc(O)c(O)c3)cc(=O)c2c1O 36.8%
Cc1ccsc1/C=N/n1c(=S)[nH]nc(C)c1=O 65.9%
ON=C1/C(=N\O)CC2(C/C1=N/O)OCCO2 59%
Cc1nc2ccccc2nc1N/N=C/c1ccc(O)cc1O 69.6%
O=C(N[C@@H]1CC[C@H](CCn2cc(-c3ccccn3)nn2)O[C@@H]1CO)c1ccccc1 87.5%
COc1ccccc1-c1nnc(NC(=O)c2cccc(N3C(=O)CCC3=O)c2)o1 60.7%
O=C(CSc1ccc(-c2ccccn2)nn1)Nc1ccccc1 58.5%

inhibition, inactive:
COc1cccc(NC(=O)Nc2ccc3c(c2)C(=O)N(C)C[C@@H](OC)[C@H](C)CN(CC2CC2)[C@H](C)CO3)c1 -0.496%
COC(=O)[C@@H]1[C@@H](CO)[C@@H]2Cn3c(ccc(C4=CCCC4)c3=O)[C@@H]2N1Cc1cncnc1 -4.04%
Cn1c(N)c(C(=O)COC(=O)COc2ccc(Cl)cc2)c(=O)n(C)c1=O 2.04%
COc1ccc(Cc2nnc(SCC(=O)Nc3ccc(C)c(Cl)c3)[nH]c2=O)cc1 -0.289%
O=C(C[C@@H]1C[C@@H]2c3cc(NC(=O)C4CCC4)ccc3O[C@@H]2[C@@H](CO)O1)NCc1ccccc1 -8.97%
O=c1nc(N/N=C/c2ccco2)cn[nH]1 5.23%
CN1C[C@H]2[C@@H](c3ccccc31)[C@@H](CO)N2C(=O)Nc1ccccc1 -0.471%
C[C@@H]1CN([C@@H](C)CO)C(=O)c2cc(-c3cncnc3)cnc2O[C@@H]1CN(C)C(=O)c1ccccc1F -2.75%
C[C@@H]1CN([C@@H](C)CO)C(=O)c2cc(-c3cccc(F)c3)cnc2O[C@@H]1CN(C)Cc1ccccc1 1.97%
COc1cccc(S(=O)(=O)N[C@H]2CC[C@H](CCN)O[C@H]2CO)c1 0.015%
COCCNC(=O)C(OC(=O)c1cccs1)c1ccc(F)cc1 (stereo unspecified) -9.93%
C[C@H](CO)N1C[C@H](C)[C@@H](CN(C)C)Oc2ccc(NS(=O)(=O)c3cccs3)cc2C1=O -4.47%
CC(C)NC(=O)N(C)C[C@H]1Oc2cc(C#Cc3ccccn3)ccc2S(=O)(=O)N([C@H](C)CO)C[C@@H]1C -1.38%
CC(=O)N1[C@@H](CO)[C@H](c2ccccc2)[C@@H]1CN(C)C(=O)CN1CCOCC1 -11.7%
CN(C)C(=O)C[C@@H]1CC[C@H](NC(=O)NC2CCCCC2)[C@@H](CO)O1 -17%
CN(C)C(=O)c1cccc(-c2ccc3c(c2)[C@H]2[C@H](CCN2C(=O)Cc2ccccc2)[C@H](CO)N3)c1 -7.24%
CCOC(=O)c1cn[nH]c1NC(=S)Nc1ccccc1 -4.6%
N/C(=N\OC(=O)CCC1CCCCC1)c1ccccn1 -3.39%
COCC(=O)N1C[C@@H](C)[C@H](OC)CN(C)C(=O)c2ccc(NC(=O)c3ccc(OC)cc3)cc2OC[C@@H]1C -7.16%
CCCNC(=O)N(C)C[C@@H]1Oc2ncc(C#CCc3ccccc3)cc2C(=O)N([C@@H](C)CO)C[C@H]1C -5.08%
CO[C@H]1CN(C)C(=O)c2ccc(NC(=O)C3CC3)cc2OC[C@H](C)N(CCc2ccccc2)C[C@H]1C -7.12%
C[C@H]1CN([C@@H](C)CO)C(=O)Cc2cc(NS(C)(=O)=O)ccc2O[C@@H]1CN(C)S(=O)(=O)c1cccs1 -10.4%
N#CC1=C(N)Oc2c(sc3ccccc23)C1c1ccco1 (stereo unspecified) 34.5%
O=C(NCCN1C(=O)C2C3C=CC(C3)C2C1=O)Nc1ccccn1 (stereo unspecified) 0.008%
COc1cc(C2C(C(=O)Nc3ccccc3OC)=C(C)Nc3ncnn32)ccc1O (stereo unspecified) 7.59%
COc1ccc(-c2ccc3c(c2)[C@H]2[C@H](CCN2C(=O)c2ccc4c(c2)OCO4)[C@@H](CO)N3)cc1 2.52%
CC1=NNC(=O)C1CC(=O)N/N=C/c1ccncc1 (stereo unspecified) 3.25%
O=C(C[C@H]1C[C@@H]2c3cc(NC(=O)C4CCOCC4)ccc3O[C@@H]2[C@H](CO)O1)NCC1CC1 -7.92%
C[C@@H]1CN([C@H](C)CO)C(=O)c2c(c3ccccc3n2C)-c2ccccc2CO[C@@H]1CN(C)C(=O)Nc1ccccc1 6.33%
CO[C@@H]1CN(C)C(=O)c2cc(NC(=O)C3CCC3)ccc2OC[C@H](C)N(Cc2ccccn2)C[C@H]1C 2.51%
Cc1ccccc1NC(=O)CSC1=NCCN1 -6.23%
O=C(NCC[C@@H]1CC[C@H](NC(=O)Nc2cc(F)ccc2F)[C@@H](CO)O1)Nc1ccc(Cl)cc1 -4.66%
N#C[C@@H]1[C@@H](c2ccc(-c3cccnc3)cc2)[C@H](CO)N1C(=O)Nc1ccc(F)cc1 -8.19%
CCCC(=O)Nc1ccc2c(c1)C(=O)N(C)C[C@@H](OC)[C@@H](C)CN(Cc1cncnc1)[C@@H](C)CO2 -2.89%
Cc1ccc(S(=O)(=O)N2CC(C)N(S(C)(=O)=O)C2)cc1 (stereo unspecified) -0.994%
Cc1noc(C)c1NC(=O)Nc1ccc2c(c1)CC(=O)N([C@@H](C)CO)C[C@@H](C)[C@H](CN(C)Cc1ccc(Oc3ccccc3)cc1)O2 15.6%
CO[C@H]1O[C@H](CO)[C@@H](OC(=O)Nc2ccccc2-c2ccccc2)[C@H](OC(=O)Nc2ccccc2)[C@H]1OC(=O)Nc1ccccc1 0.749%
C[C@H](CO)N1C[C@H](C)[C@H](CN(C)C(=O)C2CCOCC2)Oc2ncc(-c3ccccc3)cc2C1=O -4.96%
O=C(NNC(=S)Nc1ccccc1)c1cccc(S(=O)(=O)N2CCOCC2)c1 0.545%
Cc1ccc(Cc2nnc(SCC(=O)Nc3ccccc3C)[nH]c2=O)cc1 -1.06%
C[C@H](CO)N1C[C@H](C)[C@@H](CN(C)C)Oc2cc(C#Cc3ccccc3)ccc2S1(=O)=O 8.14%
Cc1ccc(S(=O)(=O)Nc2ccc3c(c2)C(=O)N([C@H](C)CO)C[C@H](C)[C@H](CN(C)S(C)(=O)=O)O3)cc1 -7.55%
C[C@@H]1CN([C@@H](C)CO)C(=O)c2cccc(N(C)C)c2O[C@@H]1CN(C)S(=O)(=O)c1ccccc1 -5.11%
CCOc1ccc(N/C(N)=N/c2nc(C)c(C)c(=O)[nH]2)cc1 -20.7%
Cc1cc(C(=O)NC2CCN(Cc3ccccc3)CC2)n[nH]1 -0.213%
O=C1CSC(=S)N1/N=C/c1ccc(O)c([N+](=O)[O-])c1 12.1%
COCC(=O)N1C[C@H]2[C@@H](c3ccccc31)[C@@H](CO)N2Cc1ccccc1 4.41%
CC(C)NC(=O)N[C@H]1CC[C@H](CC(=O)NCCCN(C)C)O[C@H]1CO -5.48%
Cc1noc(C)c1S(=O)(=O)N(C)C[C@H]1OCCCC[C@@H](C)Oc2ccc(NC(=O)c3ccccc3)cc2C(=O)N([C@@H](C)CO)C[C@H]1C -4.16%
CC(C)NC(=O)N(C)C[C@H]1OCCCC[C@H](C)Oc2ccc(NC(=O)CCCN(C)C)cc2C(=O)N([C@@H](C)CO)C[C@H]1C -0.512%
CCCNC(=O)C[C@H]1CC[C@H]2[C@@H](COC[C@@H](O)CN2C(=O)Nc2ccc(Cl)c(Cl)c2)O1 -0.599%
COc1cc(NC(=O)CSc2ccc(-c3cccnc3)nn2)cc(OC)c1 -3.2%
COC(=O)C[C@@H]1CC[C@@H]2[C@H](COc3ccc(NC(=O)c4ccccc4OC)cc3C(=O)N2C)O1 -6.13%
CCNC(=O)C[C@@H]1CC[C@H](NC(=O)NC2CCCCC2)[C@H](CO)O1 14.7%
CCCN(C)C[C@@H]1Oc2cc(-c3ccc(C)cc3)ccc2S(=O)(=O)N([C@@H](C)CO)C[C@H]1C 3.53%
Cc1ccc(S(=O)(=O)Nc2ccc3c(c2)CC(=O)N([C@@H](C)CO)C[C@@H](C)[C@@H](CN(C)S(=O)(=O)c2ccccc2)O3)cc1 -1.52%
CCCN1[C@H](C(=O)N[C@H](C)c2ccccc2)[C@@H](CO)[C@@H]2Cn3c(ccc(-c4cccc(F)c4)c3=O)[C@@H]21 2.44%
COc1ccccc1-c1cnc2c(c1)C(=O)N([C@H](C)CO)C[C@H](C)[C@H](CN(C)Cc1cccnc1)O2 29.4%
O=C(NC1CCCC1)[C@H]1[C@H](CO)[C@H]2Cn3c(ccc(-c4ccccc4)c3=O)[C@H]2N1CCc1ccccc1 5.95%
CC(C)(C)[S@](=O)N1Cc2cc(C(=O)N3CCCCC3)nc(-c3cccc(-c4ccccc4F)c3)c2[C@@H]1CCO 9.08%
O=[N+]([O-])c1cc(Cl)cc(/C=N/NC(=S)Nc2cc(S(=O)(=O)N3CCOCC3)ccc2Cl)c1O 41.4%
CCCNC(=O)N1C[C@@H](O)COC[C@H]2O[C@H](CC(=O)NCCCN3CCOCC3)CC[C@@H]21 -6.54%
COc1ccc(NC(=O)N(C)C[C@H]2OCCCC[C@@H](C)Oc3ccc(NS(=O)(=O)c4ccc(F)cc4)cc3C(=O)N([C@H](C)CO)C[C@H]2C)cc1 -5.89%
CCCc1cc(=O)oc2c(C)c(O)c(CN3CCCCC3)cc12 0.049%
COc1ccc(Cl)cc1NC(=O)c1cccc(N2C(=O)C3CC=CCC3C2=O)c1 (stereo unspecified) 3.74%
C[C@H]1CN([C@@H](C)CO)C(=O)Cc2cc(NC(=O)Nc3ccc(F)cc3)ccc2O[C@H]1CN(C)S(=O)(=O)c1ccc(F)cc1 -0.385%
Cc1c(NC(=O)CN2C(=O)C(=O)N(Cc3ccccc3)C2=O)c(=O)n(-c2ccccc2)n1C 0.167%
O=C(C[C@@H]1C[C@@H]2c3cc(NC(=O)CC4CC4)ccc3O[C@@H]2[C@@H](CO)O1)NCCN1CCCCC1 -1.06%
O=C(C[C@@H]1CC[C@H]2[C@@H](COC[C@@H](O)CN2C(=O)Nc2ccc(F)cc2)O1)NCC1CC1 1.68%
Cc1ccc(OCC(=O)N2CCN(C(=O)c3cccnc3)CC2)cc1 -5.09%
